{
  "source": "PubChem BioAssay (NCI)",
  "note": "This is part of a sample that, as a whole, favours compounds with a hit. Of some 79,000 tested, about 15% had one in any assay. Unmarked numbers belong to inactive results. Calls of active or inactive are those of the source. Cut-off read from the data, not from the text of the source: active = growth inhibition above about 70%; inactive = the rest.",
  "data": [
    {"test": "NCI Yeast Anticancer Drug Screen. Data for the mec2-1 strain (AID 157)", "details": "S. cerevisiae mec2-1 strain, at 50.0 µM, active compounds read high", "in_short": "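Growth inhibition is read against vehicle-treated controls after compound exposure of the mec2-1 yeast strain, which is defective in DNA damage repair or cell cycle control.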", "values": [
      {"smiles": "Oc1ccccc1N=CC1CCCCC1", "growth inhibition": "37.1%"},
      {"smiles": "CC(O[Si](c1ccccc1)(c1ccccc1)C(C)(C)C)[C@H](NC(=O)OC(C)(C)C)C(=O)O[Si](c1ccccc1)(c1ccccc1)C(C)(C)C", "note": "(stereo not given in full)", "growth inhibition": "92.9% (active)"},
      {"smiles": "Cn1c(=O)c2c3oc(=O)cc(O)c3c(=O)n3c4ccccc4n(c1=O)c23", "growth inhibition": "19.9%"},
      {"smiles": "CCCCCCCCCCCCCCC(O)C(=O)O", "note": "(stereo not given)", "growth inhibition": "88.1% (active)"},
      {"smiles": "O=[N+]([O-])c1cc(I)cc(/C=N/NS(=O)(=O)c2ccc(F)cc2)c1O", "growth inhibition": "77.7% (active)"},
      {"smiles": "CCC/C=C1/OC(=O)C2=C[C@H]3CC[C@]21[C@]1(OC(=O)C2=C1CCC=C2)[C@H]3CCC", "growth inhibition": "88.9% (active)"},
      {"smiles": "C=C(CC)C[C@@H]1C[C@]2(C(=O)OC)c3[nH]c4ccccc4c3CCN2C1=O", "growth inhibition": "26.9%"},
      {"smiles": "Cc1ccc(N2C(=O)C(Cl)=C(Cl)C2=O)cc1", "growth inhibition": "99.4% (active)"},
      {"smiles": "COc1cc2c(cc1O)CCCCC2", "growth inhibition": "-29.2%"},
      {"smiles": "CC(C)Cc1cc(O)cc2ccccc12", "growth inhibition": "99.2% (active)"},
      {"smiles": "CCN(CC)Cc1cc(Nc2c3ccccc3nc3c4ccccc4n(C)c23)ccc1O", "growth inhibition": "16.2%"},
      {"smiles": "CC(=O)Nc1ccc(-c2csc(Nc3ccnc4cc(Cl)ccc34)n2)cc1", "growth inhibition": "51.4%"},
      {"smiles": "NNc1ccccc1F", "growth inhibition": "99.7% (active)"},
      {"smiles": "O=C(O)C1(Cc2ccc3c(c2)CCC3)Cc2ccccc2C1=O", "note": "(stereo not given)", "growth inhibition": "92.4% (active)"},
      {"smiles": "c1cc2cc(Cc3ccc4[nH]ccc4c3)ccc2[nH]1", "growth inhibition": "11.4%"},
      {"smiles": "COc1cc(C(c2cc3c(cc2O)OCO3)N2CCOCC2)ccc1O", "note": "(stereo not given)", "growth inhibition": "57.5%"},
      {"smiles": "Cc1c(N)nc(C2CC(=O)N2CC(N)C(N)=O)nc1C(=O)NC(C(=O)NC(C)C(O)C(C)C(=O)NC(C(=O)NCCc1nc(-c2nc(C(=O)NCCNCC(C)O)cs2)cs1)C(C)O)C(OC1OC(CO)C(O)C(O)C1OC1OC(CO)C(O)C(OC(N)=O)C1O)c1cnc[nH]1", "note": "(stereo not given)", "growth inhibition": "93.3% (active)"},
      {"smiles": "Cc1[nH]nc(C(=O)N(C)C)c1N=NN(C)C", "growth inhibition": "88.8% (active)"},
      {"smiles": "CSc1c(S(C)=O)c2ccccc2n1C", "note": "(stereo not given)", "growth inhibition": "-13.2%"},
      {"smiles": "CN(C)c1ccc(C=Nc2cnc3ccccc3c2)cc1", "growth inhibition": "-14.3%"},
      {"smiles": "CCCCCCCCCCCCCCCc1nc(SCC(=O)O)n[nH]1", "growth inhibition": "55.9%"},
      {"smiles": "Cc1ccc(S(=O)(=O)Oc2c([N+](=O)[O-])cc(C)cc2[N+](=O)[O-])cc1", "growth inhibition": "97.6% (active)"},
      {"smiles": "CCOC(=O)c1c(Cl)nnc(-c2ccccc2)c1-c1ccccc1", "growth inhibition": "96.2% (active)"},
      {"smiles": "Cc1cc(O)c(C=NC(=S)C(N)=S)c(=O)o1", "growth inhibition": "-19.6%"},
      {"smiles": "C/C(=N\\NC(=S)NC(C)(C)C)c1ccccn1", "growth inhibition": "85% (active)"},
      {"smiles": "S=C(Nc1ccc(Br)c(Cl)c1)SCc1ccc2c(c1)OCO2", "growth inhibition": "88.9% (active)"},
      {"smiles": "CC(=O)Nc1ccc(S(=O)(=O)N/N=C/c2cc(I)cc([N+](=O)[O-])c2O)cc1", "growth inhibition": "81.5% (active)"},
      {"smiles": "CCCC(O)CNCc1ccc(N(C)C)cc1", "note": "(stereo not given)", "growth inhibition": "-4.1%"},
      {"smiles": "CC(=O)Nc1nnc(-c2coc3ccccc3c2=O)s1", "growth inhibition": "6.25%"},
      {"smiles": "COc1ccc(CSC(=S)Nc2ccc(Cl)c(C(F)(F)F)c2)cc1", "growth inhibition": "90.2% (active)"},
      {"smiles": "CC(=O)Sc1ccc(Br)cc1", "growth inhibition": "36.9%"},
      {"smiles": "O=C(CNc1cccc(Cl)c1)Nn1c(-c2ccccc2)nc2ccccc2c1=O", "growth inhibition": "87.7% (active)"},
      {"smiles": "Cc1ccc(S(=O)(=O)c2cc(O)c(O)c3ccc(Br)cc23)cc1", "growth inhibition": "98.5% (active)"},
      {"smiles": "Fc1cccc2c1cc1ccc3cccc4ccc2c1c34", "growth inhibition": "40.4%"},
      {"smiles": "COC1=C(/C(=N/Nc2ccc([N+](=O)[O-])cc2[N+](=O)[O-])c2ccccc2)COC1=O", "growth inhibition": "9.25%"},
      {"smiles": "CCOC(=O)c1cnccc1CC1(C#N)c2ccccc2C=CN1C(=O)c1ccccc1", "note": "(stereo not given)", "growth inhibition": "83.5% (active)"},
      {"smiles": "CCCCNc1ccc(-c2c(N)nc(N)nc2CC)cc1[N+](=O)[O-]", "growth inhibition": "17.6%"},
      {"smiles": "O=C(NC1CCN(Cc2ccccc2)CC1)c1cccc(I)c1", "growth inhibition": "58%"},
      {"smiles": "O/N=C1/CC2CCCc3ccc4cccc1c4c32", "note": "(stereo not given)", "growth inhibition": "22.4%"},
      {"smiles": "CC(C)c1cc(O)c2c(c1O)C1CC3C(C)(C)CCC[C@]23C(=O)O1", "note": "(stereo not given in full)", "growth inhibition": "95% (active)"}
    ]},
    {"test": "NCI Yeast Anticancer Drug Screen. Data for the sgs1 mgt1 strain (AID 161);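 note: 0% = growth of cultures given vehicle only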", "details": "S. cerevisiae sgs1 mgt1 strain, at 5.0 µM (retest, dose inferred, filed as 0.5), active compounds read high", "in_short": "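This yeast growth screen uses a strain with defined DNA-repair lesions; compound-treated growth is compared with vehicle-treated growth.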", "values": [
      {"smiles": "Oc1ccccc1N=CC1CCCCC1", "growth inhibition": "-33%"},
      {"smiles": "CC(O[Si](c1ccccc1)(c1ccccc1)C(C)(C)C)[C@H](NC(=O)OC(C)(C)C)C(=O)O[Si](c1ccccc1)(c1ccccc1)C(C)(C)C", "note": "(stereo not given in full)", "growth inhibition": "96% (active)"},
      {"smiles": "Cn1c(=O)c2c3oc(=O)cc(O)c3c(=O)n3c4ccccc4n(c1=O)c23", "growth inhibition": "35%"},
      {"smiles": "CCCCCCCCCCCCCCC(O)C(=O)O", "note": "(stereo not given)", "growth inhibition": "-7%"},
      {"smiles": "O=[N+]([O-])c1cc(I)cc(/C=N/NS(=O)(=O)c2ccc(F)cc2)c1O", "growth inhibition": "19%"},
      {"smiles": "CCC/C=C1/OC(=O)C2=C[C@H]3CC[C@]21[C@]1(OC(=O)C2=C1CCC=C2)[C@H]3CCC", "growth inhibition": "17%"},
      {"smiles": "C=C(CC)C[C@@H]1C[C@]2(C(=O)OC)c3[nH]c4ccccc4c3CCN2C1=O", "growth inhibition": "8%"},
      {"smiles": "Cc1ccc(N2C(=O)C(Cl)=C(Cl)C2=O)cc1", "growth inhibition": "20%"},
      {"smiles": "COc1cc2c(cc1O)CCCCC2", "growth inhibition": "1%"},
      {"smiles": "CC(C)Cc1cc(O)cc2ccccc12", "growth inhibition": "3%"},
      {"smiles": "CCN(CC)Cc1cc(Nc2c3ccccc3nc3c4ccccc4n(C)c23)ccc1O", "growth inhibition": "-10%"},
      {"smiles": "CC(=O)Nc1ccc(-c2csc(Nc3ccnc4cc(Cl)ccc34)n2)cc1", "growth inhibition": "9%"},
      {"smiles": "NNc1ccccc1F", "growth inhibition": "-42%"},
      {"smiles": "O=C(O)C1(Cc2ccc3c(c2)CCC3)Cc2ccccc2C1=O", "note": "(stereo not given)", "growth inhibition": "3%"},
      {"smiles": "c1cc2cc(Cc3ccc4[nH]ccc4c3)ccc2[nH]1", "growth inhibition": "25%"},
      {"smiles": "COc1cc(C(c2cc3c(cc2O)OCO3)N2CCOCC2)ccc1O", "note": "(stereo not given)", "growth inhibition": "-2%"},
      {"smiles": "Cc1c(N)nc(C2CC(=O)N2CC(N)C(N)=O)nc1C(=O)NC(C(=O)NC(C)C(O)C(C)C(=O)NC(C(=O)NCCc1nc(-c2nc(C(=O)NCCNCC(C)O)cs2)cs1)C(C)O)C(OC1OC(CO)C(O)C(O)C1OC1OC(CO)C(O)C(OC(N)=O)C1O)c1cnc[nH]1", "note": "(stereo not given)", "growth inhibition": "87% (active)"},
      {"smiles": "Cc1[nH]nc(C(=O)N(C)C)c1N=NN(C)C", "growth inhibition": "-43%"},
      {"smiles": "CSc1c(S(C)=O)c2ccccc2n1C", "note": "(stereo not given)", "growth inhibition": "12%"},
      {"smiles": "CN(C)c1ccc(C=Nc2cnc3ccccc3c2)cc1", "growth inhibition": "-4%"},
      {"smiles": "CCCCCCCCCCCCCCCc1nc(SCC(=O)O)n[nH]1", "growth inhibition": "18%"},
      {"smiles": "Cc1ccc(S(=O)(=O)Oc2c([N+](=O)[O-])cc(C)cc2[N+](=O)[O-])cc1", "growth inhibition": "14%"},
      {"smiles": "CCOC(=O)c1c(Cl)nnc(-c2ccccc2)c1-c1ccccc1", "growth inhibition": "-2%"},
      {"smiles": "Cc1cc(O)c(C=NC(=S)C(N)=S)c(=O)o1", "growth inhibition": "22%"},
      {"smiles": "C/C(=N\\NC(=S)NC(C)(C)C)c1ccccn1", "growth inhibition": "32%"},
      {"smiles": "S=C(Nc1ccc(Br)c(Cl)c1)SCc1ccc2c(c1)OCO2", "growth inhibition": "77% (active)"},
      {"smiles": "CC(=O)Nc1ccc(S(=O)(=O)N/N=C/c2cc(I)cc([N+](=O)[O-])c2O)cc1", "growth inhibition": "14%"},
      {"smiles": "CCCC(O)CNCc1ccc(N(C)C)cc1", "note": "(stereo not given)", "growth inhibition": "-3%"},
      {"smiles": "CC(=O)Nc1nnc(-c2coc3ccccc3c2=O)s1", "growth inhibition": "1%"},
      {"smiles": "COc1ccc(CSC(=S)Nc2ccc(Cl)c(C(F)(F)F)c2)cc1", "growth inhibition": "43%"},
      {"smiles": "CC(=O)Sc1ccc(Br)cc1", "growth inhibition": "3%"},
      {"smiles": "O=C(CNc1cccc(Cl)c1)Nn1c(-c2ccccc2)nc2ccccc2c1=O", "growth inhibition": "4%"},
      {"smiles": "Cc1ccc(S(=O)(=O)c2cc(O)c(O)c3ccc(Br)cc23)cc1", "growth inhibition": "16%"},
      {"smiles": "Fc1cccc2c1cc1ccc3cccc4ccc2c1c34", "growth inhibition": "-5%"},
      {"smiles": "COC1=C(/C(=N/Nc2ccc([N+](=O)[O-])cc2[N+](=O)[O-])c2ccccc2)COC1=O", "growth inhibition": "-3%"},
      {"smiles": "CCOC(=O)c1cnccc1CC1(C#N)c2ccccc2C=CN1C(=O)c1ccccc1", "note": "(stereo not given)", "growth inhibition": "4%"},
      {"smiles": "CCCCNc1ccc(-c2c(N)nc(N)nc2CC)cc1[N+](=O)[O-]", "growth inhibition": "-9%"},
      {"smiles": "O=C(NC1CCN(Cc2ccccc2)CC1)c1cccc(I)c1", "growth inhibition": "57%"},
      {"smiles": "O/N=C1/CC2CCCc3ccc4cccc1c4c32", "note": "(stereo not given)", "growth inhibition": "-18%"},
      {"smiles": "CC(C)c1cc(O)c2c(c1O)C1CC3C(C)(C)CCC[C@]23C(=O)O1", "note": "(stereo not given in full)", "growth inhibition": "-5%"}
    ]}
  ]
}
